# Assay results from PubChem BioAssay (NCATS).
# Inconclusive results are not listed. Activity calls are given as the source filed them. Unless noted, calls come from the whole dose curve; as a rule, active = well fitted curve in the direction sought with a large enough effect; inconclusive = small, poorly fitted or top-dose-only effect, or another doubt; inactive = no such curve, though single readings can be large; an effect the other way counts as inactive or inconclusive.
# How the values were obtained:
# [1] = qHTS Assay for Lipid Storage Modulators (AID 1519; calls by dose curve; for activity change, negative = inhibition: % is set by controls: 0 for no effect and ±100 for the full control effect); details: Drosophila S3 cells, BODIPY lipid droplet/cell ratio, laser cytometry, cells loaded with oleic acid; for activity change, negative = inhibition: at 57.5 µM (top of the series)
# How it was run: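 Cells seeded at 5,000 per well were treated with compounds over a concentration series and loaded with oleic acid (400 uM, as added). Lipid droplet fluorescence (488 nm excitation, 500-530 nm channel) was read by laser-scanning cytometry and normalized to 20 uM Triacsin C.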
# [2] = target: Ubiquitin carboxyl-terminal hydrolase 1 (Homo sapiens) (UniProt O94782); experiment: Inhibitors of USP1/UAF1: Pilot qHTS (AID 504865); note: nearly all actives have a fitted effect of over 35% in size; note: potency is the fitted concentration of half-maximal effect;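 for activity change, negative = inhibition: rhodamine fluorescence freed from ubiquitin-rhodamine substrate followed over time; top concentration of the series differs between compounds; % is set by controls: 0 for no effect and ±100 for the full control effect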
# How it was run: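 Kinetic fluorescence assay: 1nM USP1/UAF1, 15 min compound preincubation, then 150nM Ub-Rho; 480/540 nm.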
# [3] = target: Cytochrome P450 3A4 (Homo sapiens) (UniProt P08684); experiment: qHTS Assay for Inhibitors and Substrates of Cytochrome P450 3A4 (AID 884); note: nearly all actives have a fitted effect of over 50% in size; note: potency is the fitted concentration of half-maximal effect; for activity change, negative = inhibition: % is set by controls: 0 for no effect and ±100 for the full control effect
# How it was run: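 20 nM human CYP3A4 with 25 uM Luciferin-PPXE (at KM) in 200 mM KPO4, preincubated 10 min with compound; NADPH regeneration started a 60 min RT reaction. Luciferin detected by luminescence, normalized to 57 uM ketoconazole as full inhibition.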
# [4] = Confirmation and Secondary Assay for Modulators of Hemoglobin Beta Chain Splicing at IVS2 654 locus (AID 910);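 note: per-well total GFP intensity by laser scanning cytometry after 2-day treatment; % of control where 0% means no effect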
# How it was run: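 HeLa cells stably carrying EGFP interrupted by mutant beta-globin IVS2-654 intron (CMV-driven) were treated with compound for 2 days at 37C; corrected splicing was scored as total peak GFP intensity per well (488 nm excitation, 500-520 nm emission).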
# [5] = Confirmation and Secondary Assay for Modulators of Hemoglobin Beta Chain Splicing at IVS2 705 locus (AID 930);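 note: HeLa cells stably expressing the EGFP-705 splicing reporter; % of control where 0% means no effect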
# How it was run: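 HeLa cells stably carrying EGFP interrupted by mutant beta-globin IVS2-705 intron (CMV-driven) were seeded at 500 cells/well, treated next day with compound for 2 days at 37C; corrected splicing restores EGFP, read as total peak GFP intensity per well.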
# [6] = target: Luciferin 4-monooxygenase (Photinus pyralis) (UniProt P08659); experiment: Biochemical firefly luciferase enzyme assay for NPC (AID 624030); note: nearly all actives have a fitted effect of over 70% in size; note: potency is the fitted concentration of half-maximal effect;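 for activity change, negative = inhibition: purified P. pyralis luciferase at 10 nM with luciferin and ATP substrate; 0% = DMSO and -100% = full luciferase inhibition by PTC124 control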
# How it was run: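 Counter-screen for direct inhibition of the luciferase enzyme by approved-drug library compounds, run at 10 nM enzyme in 50 mM Tris acetate (final). Luminescence was read within 5 min of enzyme-buffer addition and normalized to PTC124 versus DMSO (0%).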
# [7] = S16 Schwann cell PMP22 intronic element beta-lactamase assay (AID 624044; calls by dose curve;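 note: 0% = DMSO and -100% = potassium clavulanate positive control; nearly all actives have a fitted effect of over 15% in size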)
# How it was run: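 Rat S16 Schwann cells with beta-Lac driven by a PMP22 intronic element, compound-treated 24 h at 37 °C. LiveBLAzer FRET B/G read: 460 nm normalized to potassium clavulanate vs DMSO; 535 nm FRET as viability; concentration-effect curves classified.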
# C2A = experiment: qHTS profiling for inhibitors of Plasmodium falciparum proliferation (AID 504749); note: nearly all actives have a fitted effect of over 60% in size; note: potency is the fitted concentration of half-maximal effect;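 for activity, negative = inhibition: 0% = DMSO vehicle and full inhibition = artemisinin control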; details: P. falciparum in erythrocytes, SYBR Green DNA, 72 h; series mostly up to 12.8 µM
# How it was run: (§1)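 P. falciparum-infected erythrocytes (0.3% parasitemia, 2.5% hematocrit final) were exposed to compounds for 72 h at 37 C in 5% CO2, then lysed with SYBR Green buffer overnight at room temperature; parasite DNA fluorescence was normalized to artemisinin and DMSO controls.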
# CP191 = experiment: as above; details: P. falciparum in erythrocytes, SYBR Green DNA, 72 h; series mostly up to 12.8 µM
# How it was run: as §1
# CP201 = experiment: as above; details: P. falciparum in erythrocytes, SYBR Green DNA, 72 h; series mostly up to 12.8 µM
# How it was run: as §1
# CP262 = experiment: as above; details: P. falciparum in erythrocytes, SYBR Green DNA, 72 h; series mostly up to 12.8 µM
# How it was run: as §1
# CP315 = experiment: as above; details: P. falciparum in erythrocytes, SYBR Green DNA, 72 h; series mostly up to 12.8 µM
# How it was run: as §1
# DFO2036 = experiment: as above; details: P. falciparum in erythrocytes, SYBR Green DNA, 72 h; series mostly up to 12.8 µM
# How it was run: as §1
# ECU = experiment: as above; details: P. falciparum in erythrocytes, SYBR Green DNA, 72 h; series mostly up to 12.8 µM
# How it was run: as §1
# PC15 = experiment: as above; details: P. falciparum in erythrocytes, SYBR Green DNA, 72 h; series mostly up to 12.8 µM
# How it was run: as §1
# [8] = as above; details: P. falciparum in erythrocytes, SYBR Green DNA, 72 h
# How it was run: as §1
# CP238 = experiment: as above; details: P. falciparum in erythrocytes, SYBR Green DNA, 72 h; series mostly up to 12.8 µM
# How it was run: as §1
# CP268 = experiment: as above; details: P. falciparum in erythrocytes, SYBR Green DNA, 72 h; series mostly up to 12.8 µM
# How it was run: as §1
# FAB9 = experiment: as above; details: P. falciparum in erythrocytes, SYBR Green DNA, 72 h; series mostly up to 12.8 µM
# How it was run: as §1
# PC49 = experiment: as above; details: P. falciparum in erythrocytes, SYBR Green DNA, 72 h; series mostly up to 12.8 µM
# How it was run: as §1
# [9] = measured here: cell count channel max response
# [10] = measured here: lipid channel max response
# Luciferin 4-monooxygenase (Photinus pyralis), sequence (P08659 whole entry, looked up): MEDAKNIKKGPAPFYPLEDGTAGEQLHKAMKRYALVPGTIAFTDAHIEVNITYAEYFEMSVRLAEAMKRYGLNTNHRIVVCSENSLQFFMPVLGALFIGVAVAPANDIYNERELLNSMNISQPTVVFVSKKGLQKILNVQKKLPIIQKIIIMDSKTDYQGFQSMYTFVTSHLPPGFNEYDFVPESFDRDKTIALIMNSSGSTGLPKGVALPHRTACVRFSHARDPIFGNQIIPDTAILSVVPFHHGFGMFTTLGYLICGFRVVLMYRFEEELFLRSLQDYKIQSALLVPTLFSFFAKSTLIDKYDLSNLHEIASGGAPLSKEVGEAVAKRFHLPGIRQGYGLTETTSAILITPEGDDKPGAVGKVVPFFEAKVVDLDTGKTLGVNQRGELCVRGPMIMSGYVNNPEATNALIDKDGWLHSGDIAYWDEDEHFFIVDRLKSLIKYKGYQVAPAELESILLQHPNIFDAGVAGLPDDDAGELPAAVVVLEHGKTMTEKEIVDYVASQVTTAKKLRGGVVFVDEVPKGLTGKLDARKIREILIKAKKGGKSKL
# Ubiquitin carboxyl-terminal hydrolase 1 (Homo sapiens), sequence (O94782 whole entry, looked up): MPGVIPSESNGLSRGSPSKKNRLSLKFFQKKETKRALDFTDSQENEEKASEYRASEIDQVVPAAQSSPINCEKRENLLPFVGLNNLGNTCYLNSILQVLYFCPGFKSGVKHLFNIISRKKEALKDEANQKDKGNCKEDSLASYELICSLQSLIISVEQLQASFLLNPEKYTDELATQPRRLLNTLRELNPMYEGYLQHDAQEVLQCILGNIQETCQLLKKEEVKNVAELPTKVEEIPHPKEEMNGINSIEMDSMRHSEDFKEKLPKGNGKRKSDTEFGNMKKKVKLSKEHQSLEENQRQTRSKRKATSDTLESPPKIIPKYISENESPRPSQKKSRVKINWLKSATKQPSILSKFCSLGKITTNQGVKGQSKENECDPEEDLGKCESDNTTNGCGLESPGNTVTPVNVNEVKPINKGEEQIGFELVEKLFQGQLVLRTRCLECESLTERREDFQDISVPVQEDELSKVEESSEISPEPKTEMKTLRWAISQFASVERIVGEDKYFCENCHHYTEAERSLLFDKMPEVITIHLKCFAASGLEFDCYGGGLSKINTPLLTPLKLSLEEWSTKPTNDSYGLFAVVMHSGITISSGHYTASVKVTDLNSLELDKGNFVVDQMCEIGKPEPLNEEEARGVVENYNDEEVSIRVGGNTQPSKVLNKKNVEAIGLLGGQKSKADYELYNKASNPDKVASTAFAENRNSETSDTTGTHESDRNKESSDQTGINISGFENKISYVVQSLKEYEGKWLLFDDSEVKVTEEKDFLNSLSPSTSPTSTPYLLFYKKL
# Cytochrome P450 3A4 (Homo sapiens), sequence (P08684 whole entry, looked up): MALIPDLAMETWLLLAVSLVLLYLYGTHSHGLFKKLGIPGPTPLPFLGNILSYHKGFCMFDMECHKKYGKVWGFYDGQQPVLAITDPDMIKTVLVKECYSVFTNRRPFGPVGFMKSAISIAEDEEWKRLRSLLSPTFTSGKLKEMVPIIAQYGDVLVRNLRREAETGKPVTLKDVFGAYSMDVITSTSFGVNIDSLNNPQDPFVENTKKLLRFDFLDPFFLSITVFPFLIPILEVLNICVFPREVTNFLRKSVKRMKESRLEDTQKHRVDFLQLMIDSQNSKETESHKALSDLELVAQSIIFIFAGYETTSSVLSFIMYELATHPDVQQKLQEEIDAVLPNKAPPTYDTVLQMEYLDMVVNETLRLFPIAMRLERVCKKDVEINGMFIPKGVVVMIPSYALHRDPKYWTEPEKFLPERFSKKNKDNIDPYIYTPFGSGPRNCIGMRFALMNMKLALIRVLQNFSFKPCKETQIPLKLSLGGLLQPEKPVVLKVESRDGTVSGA
compound,measurement,setting,value
COC(=O)CCCC[C@@H]1SC[C@@H]2NC(=O)N[C@@H]21,"activity change, negative = inhibition",[1],0.0624% (inactive)
same,max response,[1]; [9],-0.817%
same,max response,[1]; [10],0.263%
same,Potency,[2],inactive
CC[C@H](CC[C@@H](C)C1CC[C@H]2[C@@H]3CC=C4C[C@@H](O)CC[C@]4(C)[C@H]3CC[C@]12C)C(C)C (some centres undefined),"activity change, negative = inhibition",[1],-0.0175% (inactive)
same,max response,[1]; [9],43.5%
same,max response,[1]; [10],42.8%
same,Potency,[2],inactive
NC(CCC(=O)N[C@@H](CS)C(=O)NCC(=O)O)C(=O)O (some centres undefined),Potency,[3],inactive
same,Potency,[4],inactive
same,Potency,[5],inactive
same,"activity change, negative = inhibition",[1],8.76% (inactive)
same,max response,[1]; [9],11.9%
same,max response,[1]; [10],24.8%
same,Potency,[2],inactive
same,Potency,[6],inactive
same,Potency,[7],inactive
same,Potency,C2A,10 µM (active)
same,Potency,CP191,8.91 µM (active)
same,Potency,CP201,inactive
same,Potency,CP262,inactive
same,Potency,CP315,inactive
same,Potency,DFO2036,6.31 µM (active)
same,Potency,ECU,10 µM (active)
same,Potency,PC15,5.01 µM (active)
NC(C(=O)O)[C@@H]1CC(Cl)=NO1 (some centres undefined),Potency,[3],inactive
same,Potency,[4],inactive
same,Potency,[5],inactive
same,"activity change, negative = inhibition",[1],6.89% (inactive)
same,max response,[1]; [9],16.9%
same,max response,[1]; [10],29%
same,Potency,[2],inactive
same,Potency,[6],inactive
same,Potency,[8]; parasite line A,1.26 µM (active)
same,Potency,[8]; parasite line B,2.82 µM (active)
same,Potency,C2A,1.12 µM (active)
same,Potency,CP191,2.51 µM (active)
same,Potency,CP201,3.01 µM (active)
same,Potency,CP238,2.82 µM (active)
same,Potency,CP262,4.26 µM (active)
same,Potency,CP268,1.51 µM (active)
same,Potency,CP315,3.38 µM (active)
same,Potency,DFO2036,2 µM (active)
same,Potency,ECU,2.24 µM (active)
same,Potency,FAB9,2.82 µM (active)
same,Potency,PC15,3.16 µM (active)
CC(C)Oc1ccc2c(=O)cc(-c3ccccc3)oc2c1,Potency,[3],inactive
same,Potency,[4],inactive
same,Potency,[5],inactive
same,"activity change, negative = inhibition",[1],14.1% (inactive)
same,max response,[1]; [9],14.7%
same,max response,[1]; [10],29.4%
same,Potency,[6],0.809 µM (active)
same,Potency,[7],inactive
same,"activity, negative = inhibition","[8]; at 28.7 µM (top of the series), parasite line A",-21.9% (inactive)
same,Potency,C2A,inactive
same,Potency,CP191,inactive
same,Potency,CP201,inactive
same,Potency,CP238,inactive
same,Potency,CP262,inactive
same,Potency,CP268,inactive
same,Potency,CP315,inactive
same,Potency,DFO2036,inactive
same,Potency,ECU,inactive
same,Potency,FAB9,inactive
same,Potency,PC15,inactive
same,Potency,PC49,inactive
NCC1O[C@@H](O[C@@H]2C(O)[C@H](O[C@H]3OC(CO)C(O)C(N)C3O)[C@@H](N)C[C@H]2N)C(N)C(O)C1O (some centres undefined),Potency,[3],inactive
same,Potency,[4],inactive
same,Potency,[5],inactive
same,"activity change, negative = inhibition",[1],5.31% (inactive)
same,max response,[1]; [9],20.8%
same,max response,[1]; [10],32.5%
same,Potency,[2],inactive
same,Potency,[6],inactive
Nc1ccn([C@@H]2O[C@H](CO)[C@@H](OP(=O)(O)O)[C@H]2O)c(=O)n1,"activity change, negative = inhibition",[1],4.4% (inactive)
same,max response,[1]; [9],7.76%
same,max response,[1]; [10],8.34%
same,Potency,[2],inactive
O=C(O)CCCCC1SCC2NC(=O)NC21 (centres undefined),Potency,[3],inactive
same,Potency,[4],inactive
same,Potency,[5],inactive
same,"activity change, negative = inhibition",[1],0.834% (inactive)
same,max response,[1]; [9],11.8%
same,max response,[1]; [10],16%
same,Potency,[2],inactive
same,Potency,[6],inactive
O=C1c2ccccc2C(=O)c2c(O)c(O)cc(O)c21,Potency,[4],inactive
same,Potency,[5],inactive
same,"activity change, negative = inhibition",[1],12.2% (inactive)
same,max response,[1]; [9],-4.21%
same,max response,[1]; [10],7.97%
same,Potency,[2],25.1 µM (active)
NC(=O)NCCC[C@H](N)C(=O)O,Potency,[3],inactive
same,"activity change, negative = inhibition",[1],-0.41% (inactive)
same,max response,[1]; [9],-16.4%
same,max response,[1]; [10],-15.2%
same,Potency,[2],inactive
C[C@H]1C[C@]2(O[C@@H]2C)C(=O)O[C@@H]2CCN(C)C/C=C(/COC(=O)[C@]1(C)O)C2=O,"activity change, negative = inhibition",[1],-0.98% (inactive)
same,max response,[1]; [9],-19.3%
same,max response,[1]; [10],-21.3%
same,Potency,[2],inactive
COc1cc(OC)c2c(=O)c(O)c(-c3ccc(OC)c(OC)c3)oc2c1,Potency,[3],2.51 µM (active)
same,Potency,[4],inactive
same,"activity change, negative = inhibition",[1],4.09% (inactive)
same,max response,[1]; [9],5.03%
same,max response,[1]; [10],9.16%
same,Potency,[2],inactive
COc1cccc2c1CCC1CC(=O)CC[C@@]21C (some centres undefined),Potency,[3],15.8 µM (active)
same,Potency,[4],inactive
same,Potency,[5],inactive
same,"activity change, negative = inhibition",[1],4.57% (inactive)
same,max response,[1]; [9],-12.9%
same,max response,[1]; [10],-5.49%
same,Potency,[2],inactive
C=C1C(C2(C)C=CC(=O)C(C)(C)C2CC(=O)OC)CC[C@@]2(C)C(c3ccoc3)OC(=O)C3OC132 (some centres undefined),Potency,[3],2.51 µM (active)
same,Potency,[4],inactive
same,Potency,[5],inactive
same,"activity change, negative = inhibition",[1],4.06% (inactive)
same,max response,[1]; [9],5.07%
same,max response,[1]; [10],10.2%
same,Potency,[2],inactive
Cc1cc(=O)c2c(O)cc(O)c(C)c2o1,Potency,[3],25.1 µM (active)
same,Potency,[4],inactive
same,Potency,[5],inactive
same,"activity change, negative = inhibition",[1],14% (inactive)
same,max response,[1]; [9],5.24%
same,max response,[1]; [10],21.1%
same,Potency,[2],inactive
